Usually Kd stands for the equilibrium constant for the complex coming apart.

Structures are written as SMILES. Out of some 3,700 compounds screened, fewer than 10 were called active. A selection follows. A number with no mark means an inactive call. No rule for the calls is given here.

This experiment in a line: NMR binding screen, influenza A RNA promoter, Kd (AID 1637). The note with it: NMR binding to influenza A RNA promoter.
Take `CS(=O)(=O)N1CCN(C(=O)Cc2cccs2)CC1`: the Kd was more than 4 mM.
On to `Cc1cccc(N2C(=O)CC(=O)NC2=O)c1`, for which the Kd is more than 4 mM.
With `CS/C(N)=C\C(C)=O`, the Kd was more than 4 mM.
Turning to `CC(C)=NNC(=O)C(=O)Nc1ccc(F)cc1`, the Kd is more than 4 mM.
Consider `CCOC(=O)C1CCNCC1`, for which the Kd was more than 4 mM.
With `O=C(c1ccccc1)c1ccc(N2CCNCC2)cc1`, the Kd was more than 4 mM.
Turning to `O=C(O)c1cccc2c1OCCCO2`, the Kd is more than 4 mM.
Consider `CCOC(=O)c1ccc2c(c1)nnn2C`, for which the Kd was more than 4 mM.
On to `CN1CCN(CC(=O)N2CCc3ccccc32)CC1`, for which the Kd is more than 4 mM.
With `NCc1ccc(-c2ccccn2)s1`, the Kd was more than 4 mM.
The same measure for `Cc1ccccc1C(=O)Nn1cnnc1`: more than 4 mM; for `Cn1c(=O)n(C)c2cc(C(N)=O)ccc21`: more than 4 mM; for `C=CCCCCCCCCCCCC(O)CC(O)CO` (stereo not given) (tested in a mixture with another compound): more than 4 mM.
Turning to `S=c1[nH]nc(-c2cccnc2)n1Cc1ccccc1`, the Kd was more than 4 mM.
For the molecule `O=C(NC1=NCCS1)c1cccc(F)c1`, the Kd was more than 4 mM.
The same measure for `Nc1ccc(-n2cccn2)cc1`: more than 4 mM.
For `CCCCN1C(=O)C2CC/C(=N/O)CC2C1=O` (stereo not given), the Kd was more than 4 mM.
`Nc1cc(=O)[nH]c(SCC(=O)Nc2nccs2)n1`: the Kd is more than 4 mM.
For the molecule `O=C1NC(=S)S/C1=C/c1ccncc1`, the Kd is more than 4 mM.
The value for `NS(=O)(=O)c1ccc(NC(=O)C(F)(F)F)cc1` was more than 4 mM.
As to `O=C(c1ccncc1)c1ccc(Br)cc1`, the Kd was more than 4 mM.
As for `O=S1(=O)CCC2CC=CCC21` (stereo not given), the Kd is more than 4 mM.
Turning to `COc1cc(/C=C2/NC(=S)NC2=O)cc(Cl)c1O`, the Kd was more than 4 mM.
In the case of `Cc1cc(C)n(CCCC(=O)O)n1`, the Kd is more than 4 mM.
The value for `Cc1ccccc1NC(=O)C1CC(=O)N=C(N)S1` (stereo not given) was more than 4 mM; that for `Cc1nc2ccccc2c(=O)[nH]1` was more than 4 mM.
The same measure for `CN(C)S(=O)(=O)NCc1ccc2c(c1)OCO2`: more than 4 mM; for `CC(C)C(C)/C=C/C(C)[C@H]1CCC2C3=CCC4CC(=O)CC[C@]4(C)C3CC[C@@]21C` (stereo not given in full): more than 4 mM.
As to `Cc1nn(C)c(Cl)c1C(O)c1c(C)nn(C)c1Cl`, the Kd was more than 4 mM.
On to `O=C(O)c1coc2c1C(=O)CCC2`, for which the Kd is more than 4 mM.
Consider `O=C(CNC(=O)c1ccc(F)cc1)NC1=NCCS1`, for which the Kd is more than 4 mM.
On to `Nc1cc(=O)[nH]c(=S)n1-c1ccc(F)cc1`, for which the Kd was more than 4 mM.
In the case of `Cc1ccccc1NC(=O)CC1NCCNC1=O` (stereo not given), the Kd was more than 4 mM.
Regarding `NS(=O)(=O)c1ccc(NC(=O)C2CC2)cc1`, the Kd was more than 4 mM.
The same measure for `O=C1c2cccnc2C(=O)N1Cc1ccc2c(c1)OCO2`: more than 4 mM.
With `Cc1ccc(SCc2cc(=O)n3[nH]cnc3n2)cc1`, the Kd is more than 4 mM.
The same measure for `Cc1ccc(CN2C3=NC(=O)CN3c3ccccc32)cc1`: more than 4 mM; for `Cc1cc(C(=O)NCc2cccnc2)no1`: more than 4 mM; for `O=C(O)c1ccc2snnc2c1`: more than 4 mM.
The value for `CC(=O)Nc1cccc(NC(=O)c2cccnc2)c1` was more than 4 mM.
With `CCc1noc(C)c1C(=O)N1CCCC1`, the Kd was more than 4 mM.
The same measure for `OC12C=CC(CC1)CC2`: more than 4 mM.
Turning to `O=P(c1ccccc1)(c1ccccc1)C1CCOCC1`, the Kd is more than 4 mM.
In the case of `CC1=NNC(=O)C1CCc1ccncc1` (stereo not given), the Kd was more than 4 mM.
For the molecule `O=C1CSC(=O)N1CN1CCCC1`, the Kd was more than 4 mM.
`CN(C)c1nc(N2CCOCC2)c2cnn(C)c2n1`: the Kd was more than 4 mM.
The value for `OCCCc1nc2ccc(C(F)(F)F)cc2[nH]1` was more than 4 mM; that for `Nc1cc(=O)[nH]c(=O)n1Cc1ccco1` was more than 4 mM.
The same measure for `CC(=O)Nc1cc(C(N)=O)cc(C(N)=O)c1`: more than 4 mM; for `Oc1ccc(C2SCCS2)cc1`: more than 4 mM; for `COc1cccc(N2CCNCC2)c1`: more than 4 mM.
Regarding `C=C(C)[C@@H]1CC[C@]2(CO)CC[C@]3(C)[C@H](CCC4[C@@]5(C)CC[C@H](O)C(C)(C)C5CC[C@]43C)C12` (stereo not given in full), the Kd was more than 4 mM.
Turning to `CCc1cc2c(SCC(=O)O)ncnc2s1`, the Kd was more than 4 mM.
The same measure for `Nc1ncnc(NCc2cccnc2)c1[N+](=O)[O-]`: more than 4 mM; for `Nc1nonc1-c1nc2ccccc2[nH]1`: more than 4 mM.
For `Cc1cccc(N2C(=O)CCC2=O)n1`, the Kd is more than 4 mM.
In the case of `NC(=O)CC(=O)NC12CC3CC(CC(C3)C1)C2`, the Kd is more than 4 mM.
The same measure for `Cc1cc(C)n(S(=O)(=O)c2cc(C)c(C)cc2C)n1`: more than 4 mM; for `c1cnc(N2CCNCC2)nc1`: more than 4 mM.
In the case of `S=C(c1ccc(N2CCOCC2)cc1)N1CCOCC1`, the Kd is more than 4 mM.
Consider `NS(=O)(=O)c1ccccc1Cl`, for which the Kd is more than 4 mM.
The value for `O=S(=O)(O)c1cc[n+]([O-])cc1` was more than 4 mM; that for `CC(C)(C)CC(=O)NNC(=O)c1cnccn1` was more than 4 mM; that for `Cc1cccc(CSc2nncc(=O)[nH]2)c1` was more than 4 mM.
For the molecule `CCN=Cc1c(O)n(-c2ccccc2C)c(=O)[nH]c1=O`, the Kd was more than 4 mM.
In the case of `COc1nc(N2CCOCC2)nc(N)c1[N+](=O)[O-]`, the Kd is more than 4 mM.
Regarding `CSc1ncc(C(=O)O)n1Cc1ccccc1`, the Kd was more than 4 mM.
Take `Cc1csc(SCC(=O)N2CCCC2)n1`: the Kd is more than 4 mM.
For the molecule `O=C(NCc1cccc(Cl)c1)c1cnccn1`, the Kd is more than 4 mM.
As to `CC1SC(=NC(=O)c2ccncc2)NC1=O` (stereo not given), the Kd was more than 4 mM.
For `COc1ccc(-c2coc3c(OC)c(OC)cc(OC)c3c2=O)cc1`, the Kd is more than 4 mM.
Take `Cn1nc(C(=O)N2CCCC2)c2ccccc2c1=O`: the Kd was more than 4 mM.
Turning to `CCC1(CC)C(=O)N=C(N)NC1=O`, the Kd is more than 4 mM.
The value for `COCCOc1nc2ccccc2nc1C` was more than 4 mM; that for `CN1CCC(N2CCOCC2)CC1` was more than 4 mM; that for `Nc1oncc1-c1ccccn1` was more than 4 mM.
With `NCc1c[nH]c2ccccc12`, the Kd was more than 4 mM.
The value for `O=C(NCc1ccc2c(c1)OCO2)c1cccs1` was more than 4 mM.
Turning to `O=C1NC(=O)/C(=C\c2ccncc2)S1`, the Kd was more than 4 mM.
With `CN(c1ccccc1C(=O)N1CCCC1)S(C)(=O)=O`, the Kd was more than 4 mM.
With `O=C(NCc1cccs1)c1ccc2c(c1)OCCO2`, the Kd is more than 4 mM.
Consider `CCOC(=O)c1c(C)[nH]c2ccc(O)cc12`, for which the Kd is more than 4 mM.
Turning to `O=C(Nc1cccc2cccnc12)c1cccnc1`, the Kd was more than 4 mM.
Turning to `CCN1CCC(NC2CCC(O)CC2)CC1` (stereo not given), the Kd is more than 4 mM.
With `Cc1oc(-c2ccccc2)cc1C(=O)O`, the Kd was more than 4 mM.
The value for `Nc1nc(-c2ccc(O)cc2)cs1` was more than 4 mM.
Regarding `C=C1CCC2[C@](C)(CO)[C@H](O)CC[C@@]2(C)[C@@H]1C/C=C1/C(=O)OC[C@H]1O` (stereo not given in full), the Kd was more than 4 mM.
`Cc1c(/C=N\n2cnnc2)c2ccccc2n1C`: the Kd is more than 4 mM.
Consider `Cc1ccc(S(=O)(=O)CC(=O)N(C)C)cc1`, for which the Kd was more than 4 mM.
On to `Cc1cc(CN2C(=O)c3ccccc3C2=O)on1`, for which the Kd is more than 4 mM.
The same measure for `O=C(NCc1ccccc1Br)c1ccco1`: more than 4 mM; for `CC(=O)c1cccc(N=C2NC(=O)CS2)c1`: more than 4 mM; for `COc1ccc(-c2c(OC)c3c(OC)c4c(cc3oc2=O)OC(C)(C)C=C4)cc1`: more than 4 mM.
`CC(=O)NC(NC(C)=O)c1ccccc1`: the Kd is more than 4 mM.
As for `CC1(C)CC2(C)N(N)C(=O)CN2C(=S)N1` (stereo not given), the Kd is more than 4 mM.
The value for `Cn1ccnc1C(O)c1ccccc1` (stereo not given) was more than 4 mM; that for `CC1=NN(c2ccc(C)cc2)C(=O)C1` was more than 4 mM.
`O=C1CNc2cc(C(=O)O)ccc2N1`: the Kd is more than 4 mM.
In the case of `Nc1ncnc(Nc2ccccc2C(F)(F)F)n1`, the Kd is more than 4 mM.
Regarding `CN1C(=O)/C(=C/c2ccc(O)cc2O)SC1=S`, the Kd was more than 4 mM.
Regarding `NC1CS(=O)(=O)CC1O` (stereo not given), the Kd was more than 4 mM.
The same measure for `Cn1c(O)c(/C=C2\C=CC=N2)c(=O)[nH]c1=O`: more than 4 mM; for `Cc1nc(NC2=NCCC(=O)N2)nc2ccccc12`: more than 4 mM.
For the molecule `NC(=O)c1ccc(NC(=O)C2CC2)cc1`, the Kd was more than 4 mM.
In the case of `O=C(Cc1ccc(F)cc1)Nc1ncccn1`, the Kd is more than 4 mM.
Regarding `O=C1CSC(=Nc2ccccc2[N+](=O)[O-])N1`, the Kd is more than 4 mM.
Consider `COc1ccc(NC2=NCC(C)S2)cc1` (stereo not given), for which the Kd was more than 4 mM.
Take `CNC(=O)c1cc(C)c(-c2ccccc2)s1`: the Kd was more than 4 mM.
On to `Cn1nnc2cc(C(=O)Nc3cccnc3)ccc21`, for which the Kd was more than 4 mM.
The value for `O=C1C2CC=CCC2C(=O)N1c1ccccc1O` (stereo not given) was more than 4 mM.
Regarding `NCc1csc(-c2ccccc2)n1`, the Kd was more than 4 mM.
The same measure for `c1cc2n(c1)CCNC2c1ccncc1` (stereo not given): more than 4 mM; for `COC(=O)Nc1nnc(-c2ccncc2)s1`: more than 4 mM; for `CC(=O)c1c(O)c(C)c(O)c2c1OC1=CC(=O)C(C(C)=O)C(=O)C12C` (stereo not given): more than 4 mM.
With `CCN1CCn2c1nc(N1CCOCC1)nc2=O`, the Kd is more than 4 mM.

The values are drawn from PubChem BioAssay AID1637 (Sanford-Burnham Center for Chemical Genomics, 2009).
